Experimental data as given in PubChem BioAssay AID493174 (National Center for Advancing Translational Sciences (NCATS), 2011).
Records with an inconclusive call do not appear. Unmarked numbers belong to inactive results. Active and inactive are the calls of the source. The call rests on the fitted dose curve; in most records, active means well fitted inhibition curve with a large enough effect; inconclusive means small, poorly fitted or top-dose-only effect; inactive means flat fitted curve, though single readings scatter.

Assay: Confirmatory Assay for General miRNAs Modulators and/or Inhibitors/Activators of miR-21: second round cherrypicks
Settings: HeLa miR-21 FLuc reporter, luciferase luminescence, 48 h; series mostly up to 38.3 µM; activity, negative = inhibition: at the top concentration
Text: MLPCN Grant: 1 R21 NS059478-01 Assay Provider: Qihong Huang, The Wistar Institute NCGC Assay Overview: MicroRNAs (miRNAs) are endogenously encoded small (~20-25 nucleotides), nonprotein-coding RNAs that are involved in post-transcriptional repression of target messenger RNAs (mRNAs) (Le and Hannon, 2004). Estimated to be involved in the regulation of 30% of all protein-coding mRNAs (Filipowicz et al., 2008), miRNAs play a significant role in many biological processes including cellular differentiation and tissue development (Ghildiyal and Zamore, 2009).
NCGC Assay Protocol Summary: Reagents: HeLa cells stably expressing firefly luciferase (FLuc) under the control of a CMV promoter (upstream) and a miR-21 binding sequence directly downstream of the gene. These cells endogenously express miR-21. Control compounds used were compound C3 (provided by collaborator), N6-phenyladenosine (MP Biomedicals, 0215379625), and DMSO. Assay Summary: 6uL of HeLa miR-21-FLuc cells in assay buffer (DMEM, Invitrogen #21063-029; 10% FBS, HyClone #SH30071.03) were dispensed at 2000cells/well (3.3 x 10^5 cells/mL) into Greiner solid-white TC-treated 1536-well plates using a Multidrop Combi (Thermo Fisher Scientific). Plates were incubated for one hour at 37 degree Celsius, 95% humidity, 5% CO2. These assay plates were then treated with 23nL of compound or DMSO using a Kalypsys pin tool, which allows for delivery of a 24-point titration of each compound to the assay plate, with a final compound concentration ranging from approximately 40uM to 5pM. Assay plates were then incubated for 48 hours. After incubation, plates were allowed to come to RT for one hour prior to delivery of 3uL of 3X luciferase detection reagent. After a 15 minute incubation to allow for cell lysis, luciferase activity was measured using a ViewLux CCD imager (PerkinElmer), with an average exposure time of 2-12 seconds. Keywords: NIH Roadmap, MLPCN, MLSMR, qHTS, miR-21, microRNA, firefly luciferase, FLuc.

Q: For CCC(=O)Nc1sc(C(=O)Nc2ccccc2)c(C)c1C(=O)OC, which Potency is on record?
A: Its Potency is 2.25 µM (active).

Q: For Cc1ccc(C(=O)Nc2ccc3c(c2)ncn3C)cc1, which Potency is on record?
A: The Potency was 7.11 µM (active).

Q: Which Potency does the source give for Cc1ccc(NC(=O)c2ccc(-c3ccccc3)s2)cc1 here?
A: Its Potency is 5.65 µM (active).

Q: With CC(C)c1cc(C(=O)Nc2cccnc2)no1 as the compound, how does the Potency read?
A: The Potency was 3.18 µM (active).

Q: With CC(=O)c1ccc(Oc2ncnc3c2oc2ccccc23)cc1 as the compound, how does the Potency read?
A: The Potency was 4 µM (active).

Q: With COc1ccc(Nc2nc(C)c3ccccc3n2)cc1 as the compound, how does the Potency read?
A: Its Potency is 6.34 µM (active).

Q: Which Potency does the source give for Cc1ccccc1NC(=O)c1cc2c([nH]c1=O)CC(C)(C)CC2=O here?
A: The Potency was 0.711 µM (active).

Q: For CC(=O)O[C@H]1C[C@@]2(C)[C@@H](C[C@@H](O)[C@H]3[C@@]4(C)CC[C@@H](O)[C@@H](C)C4CC[C@@]32C)/C1=C(\CCC=C(C)C)C(=O)O (stereo partly drawn), which “activity, negative = inhibition” value is on record?
A: The value was -6.79%.

Q: With CCOC(=O)c1cccc(NC(=O)c2cc(CN3CCCC3)on2)c1 as the compound, how does the Potency read?
A: Its Potency is 1 µM (active).

Q: Which Potency does the source give for COCCNC(=O)c1ccc2c(c1)ncn2-c1ccc(F)c(F)c1 here?
A: The Potency was 22.5 µM (active).

Q: Which Potency does the source give for Cc1cc(C)c2c(N)c(C(=O)Nc3ccccc3C(F)(F)F)sc2n1 here?
A: The Potency was 20 µM (active).

Q: For CCCOc1ccc(OC(=O)c2ccc(-c3ccc(CCC)cn3)cc2)cc1, which Potency is on record?
A: Its Potency is 1.26 µM (active).

Q: Which Potency does the source give for COC(=O)c1ccccc1NC(=O)Nc1cc(C(C)(C)C)on1 here?
A: Its Potency is 5.65 µM (active).

Q: For CCOC(=O)C1CCN(C(=O)c2ccc(-n3ccc4ccccc43)s2)CC1, which Potency is on record?
A: The Potency was 11.3 µM (active).

Q: Which Potency does the source give for Cc1cccc(NC(=O)Nc2ccc(Br)cc2)n1 here?
A: Its Potency is 2.52 µM (active).

Q: Which Potency does the source give for Cc1ccc(-c2cc(C(=O)NCC3CCCO3)no2)cc1 (stereo not drawn) here?
A: The Potency was 4.49 µM (active).

Q: With COc1ccccc1N1CCN(C(=O)c2nc(-c3ccc(C)cc3)n3c2CCCCC3)CC1 as the compound, how does the “activity, negative = inhibition” value read?
A: The value was 11%.

Q: For O=C(NC1CCCCCC1)C1CCN(C(=O)N2CCOc3ccc(Cl)cc32)CC1, which “activity, negative = inhibition” value is on record?
A: The value was -7.39%.

Q: Which Potency does the source give for O=C(Nc1sc2c(c1C(=O)NCc1ccco1)CCCC2)c1cc(=O)c2ccccc2o1 here?
A: Its Potency is 5.65 µM (active).

Q: Which Potency does the source give for CC(=O)N1CCc2cc(CNC(=O)Cc3ccc(F)cc3)ccc21 here?
A: Its Potency is 11.3 µM (active).

Q: For CCCCN1CCc2c([nH]c3ccccc23)C1=O, which Potency is on record?
A: The Potency was 12.6 µM (active).

Q: With CCc1cc(C(=O)Nc2ccccc2)cs1 as the compound, how does the Potency read?
A: Its Potency is 3.18 µM (active).

Q: Which “activity, negative = inhibition” value does the source give for CCC(CC)C(=O)Nc1nnc(S(=O)(=O)N2CCCCCC2)s1 here?
A: The value was -4.03%.

Q: Which “activity, negative = inhibition” value does the source give for CCC(C)NC(=O)CCCn1c(=O)c2cccn2c2ccccc21 (stereo not drawn) here?
A: The value was -5.57%.

Q: With CCC(C)C(=O)N1CCCC(c2nc(-c3cccs3)no2)C1 (stereo not drawn) as the compound, how does the Potency read?
A: The Potency was 12.6 µM (active).

Q: Which “activity, negative = inhibition” value does the source give for C/C(=N/NC(=O)c1ccccc1)c1ccc(NC(=O)C(F)(F)F)cc1 here?
A: The value was -18.7%.

Q: With COc1ccc(N2C(=O)c3ccccc3NC2c2ccc(OC)c(Cn3nnc4ccccc43)c2)cc1 (stereo not drawn) as the compound, how does the Potency read?
A: The Potency was 12.6 µM (active).

Q: With CN(c1ccccc1)S(=O)(=O)c1nnc(NC(=O)c2ccco2)s1 as the compound, how does the “activity, negative = inhibition” value read?
A: Its value is -5.67%.
